From PubChem BioAssay
Sampled rows, rich in hits. Any-hit rate of the full collection: about 19%.
SW480 rerep = DNA re-replication induction in SW480 cells; SW480 DNA re-replication, Hoechst DNA content imaging, 48 h; Potency, µM (titrated, usually from 46.1 µM), inactives show at the top dose re-replication activation, most hits filed as activators; 340,000 tested, 1.8% active; further: potency means the concentration at half of the fitted maximal effect; % of control where 0% means no effect; nearly all actives have a fitted effect of over 55% in size
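Cells (250 per well) received 23 nL compound or DMSO by pin tool and were kept 48 hr at 37 C, 5% CO2. Nuclei were then stained with Hoechst for 40 min and scanned for DNA content.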
IL-1B inflam inh = blocks inflammasome-driven IL-1 beta release. THP-1 LPS/ATP IL-1B secretion, AlphaLISA, 16 h; stronger effect = lower value. 360,000 tested, 4.7% active. activity change, % at 57.5 µM; in the data active means activity change below about -50%; inconclusive means mostly about -30% to -49%; further: on the % scale 0 is the no-effect control and ±100 the full control effect
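Secreted IL-1B measured by AlphaLISA bead assay after 16 h compound exposure of THP-1 cells; compounds (final up to 57.5 uM) added 1 h before LPS (250 ng/mL) and ATP (1.25 mM) stimulation; lower signal means less secretion.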
TDP1 cell noCPT = qHTS for Inhibitors of human tyrosyl-DNA phosphodiesterase 1 (TDP1): qHTS in cells in absence of CPT. 420,000 tested, 15% active. DT40 Tdp1-/- hTDP1 cells, no CPT, ATP luminescence, 48 h. Potency, µM (top dose mostly 46.2 µM), for inactives: at the top dose activity change, negative = growth inhibition, usual class: inhibitors. AID 686978, 2013; further: potency means the concentration at half of the fitted maximal effect; on the % scale 0 is the no-effect control and ±100 the full control effect; nearly all actives have a fitted effect of over 55% in size
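Cells were dispensed at 400 per well, compounds added by pin tool, plates incubated ≥48 hr at 37 °C, then CellTiter-Glo added for 30 min at room temperature before luminescence reading. Line: DT40 Tdp1-/- complemented with hTDP1; camptothecin omitted.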
Chronic BCR inh = blocks chronic active B-cell receptor signaling. ABC-DLBCL IkBa-CBG/CBR reporter, luminescence ratio, 4 h. AID 493014. Potency, µM (titrated, usually from 46.1 µM), without a hit: at the top dose activity change, negative = inhibition, hits mostly inhibitors. 340,000 tested, 0.05% active; active means well fitted inhibition curve with a large enough effect in the signal ratio, with a control signal flat, not every such curve was filed as active; inconclusive means small, poorly fitted or top-dose-only effect, or effect the other way, or a change in a side signal; the % refers to the signal ratio;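 further: potency means the concentration at half of the fitted maximal effect; plate controls were basal doxycycline-induced cells for no effect and cells given 10 µM MG132 for full effect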
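TMD8 ABC-DLBCL cells carrying doxycycline-inducible green luciferase fused to IkappaBalpha plus unfused red luciferase were exposed to compounds (up to 46 uM) for 4 hrs at 37C. Activity came from the overlap-corrected green/red luminescence ratio.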
TDP1 cell CPT = growth inhibition of DT40 Tdp1-/-;hTDP1 cells with camptothecin (screen for TDP1 inhibitors); chicken DT40 Tdp1-/-;hTDP1 cells + 20 nM CPT, ATP luminescence, 48 h; Potency, µM (highest dose often 46.2 µM), for the others: at the top dose activity change, negative = growth inhibition, hits mostly inhibitors; 420,000 tested, 12% active; further: potency means the concentration at half of the fitted maximal effect; on the % scale 0 is the no-effect control and ±100 the full control effect; nearly all actives have a fitted effect of over 55% in size
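Cell growth measured by CellTiter-Glo luminescence after a minimum 48 h, 37 C compound exposure with 20 nM CPT in Tdp1-knockout DT40 cells stably expressing hTDP1, seeded 400/well; qHTS titration format.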
MCF10A rerep = induces DNA re-replication in MCF 10a normal breast cells; 350,000 tested, 2.9% active; MCF 10A DNA re-replication, Hoechst nuclear intensity, 48 h; AID 624296; Potency, µM (titrated, usually from 46.1 µM), for inactives: top-dose activity, positive = re-replication, usual class: activators; further: potency means the concentration at half of the fitted maximal effect; % of control where 0% means no effect; nearly all actives have a fitted effect of over 50% in size
Starred values were filed as active, the others as inactive; i = inactive; u = inconclusive; x = no result given; [ ] = another dose, or the depositor's remark. Unless noted, the call rests on the fitted dose curve; in most records, active means well fitted curve in the direction sought with a large enough effect; inconclusive means small, poorly fitted or top-dose-only effect, or another doubt; inactive means no such curve, though single readings can be large; an effect the other way counts as inactive or inconclusive.

SMILES | SW480 rerep | IL-1B inflam inh | TDP1 cell noCPT | Chronic BCR inh | TDP1 cell CPT | MCF10A rerep
CCOC(=O)C1=C[C@@H](CC)N(S(=O)(=O)c2ccccc2)[C@H]1c1ccccc1 | x | 1 | 18µM* | x | u | x
CCc1ccc(S(=O)(=O)N2CCN(C(=O)C3CCN(C(C)=O)CC3)CC2)cc1 | -4% | 10 | 8% | -1% | -6% | 2%
COC(=O)c1cc2nc(-c3ccc(OC)cc3)cc(C(F)(F)F)n2n1 | -2% | 10 | -22% | -1% | -19% | 1%
CCOc1ccccc1CNC(=O)CCn1c(=O)c2cccn2c2ccc(F)cc21 | x | x | 16µM* | x | u | x
CC(C)(C)NCC(O)c1ccc(O)c(CO)c1 (configuration not stated) | -11%[20.6 µM] | x | 6% | x | -4% | -7%[9.22 µM]
Cc1ccc(Nc2ncnc(Cl)c2N)cc1 | -7% | -4 | -22% | x | -25% | -2%
Cc1cccc(C)c1NC(=O)C[n+]1cc(-c2ccccc2)n2c1CCC2 | -16% | -14 | -4% | 2% | 1% | -1%
COc1ccccc1-c1ccnc(-n2ncc(C(=O)N(C)C(C)c3ccon3)c2C2CC2)n1 (configuration not stated) | x | x | -23% | x | -11%[9.04 µM] | x
O=C(COc1ccccc1)N/N=C/c1ccc(O[C@@H]2O[C@H](CO)[C@@H](O)[C@H](O)[C@H]2O)cc1 | -5% | 3 | 7% | -3% | -4% | -8%
O=C(Nc1nc(-c2ccc(-c3ccccc3)cc2)cs1)C1=COCCO1 | x | -2 | u | u | -23% | 8%
Cc1cc(S(=O)(=O)N2CCOCC2)ccc1OCC(=O)NCc1ccccn1 | -3% | 8 | 2% | 3% | 10% | -2%
CCN(C[C@H]1N[C@@](Cc2ccccc2)(C(=O)OC)[C@H]2C(=O)N(Cc3ccccc3)C(=O)[C@@H]12)C(=O)c1ccccc1 | 10% | -26 | u | 1% | u | -4%
Cc1cc(N2CCN(C/C=C/c3ccccc3)CC2)n2ncnc2n1 | -11% | -21 | 10µM* | -4% | 16µM* | -7%
CCOC(=O)C1=C[C@@H](C(C)C)N(S(=O)(=O)c2ccc(C)cc2)[C@H]1c1ccc(C(F)(F)F)cc1 | x | 44 | 12µM* | x | u | x
COc1ccc2nc3n(c(=O)c2c1)-c1cc(Cl)ccc1C(=O)NC3Cc1ccccc1 (configuration not stated) | x | x | x | -1% | x | x
O=C(NCCc1ccc2c(c1)OCO2)Oc1ccccc1 | x | 1 | u | x | u | x
Fc1ccc(-n2cc(-c3ccccc3)c3c(NC4CCCCC4)ncnc32)cc1 | x | x | 23µM* | u | 21µM* | x
C[C@@H]1CN([C@H](C)CO)C(=O)CCCn2nncc2CO[C@H]1CN(C)Cc1ccc(Cl)c(Cl)c1 | x | -16 | u | x | -23% | x
CCCC[n+]1c2ccccc2cc2ccccc21 | u | -101* | 2.1µM* | u | 2.3µM* | 3%
CC1CC(C)CN(c2oc(-c3ccco3)nc2C#N)C1 (configuration not stated) | 1% | -20 | 21µM* | 0% | 18µM* | u
CCC(=NCc1ccc(Cl)c(Cl)c1)c1nc(-c2ccco2)oc1O | -695% | -64* | u | u | u | u
Cc1cc(O)c(N=Cc2cc3c(cc2[N+](=O)[O-])OCO3)cc1C | u | 24 | 21µM* | x | u | 16µM*
COc1ccccc1NS(=O)(=O)c1cc(NC(=O)c2ccc(Cl)nc2)ccc1Cl | 1% | -63* | 7.3µM* | u | 9.2µM* | 18µM*
C[C@@H](CN1CC(=O)NC(=O)C1)N1CC(=O)NC(=O)C1 | x | x | u | x | -8% | x
CC(=O)Nc1ccc(NC(=O)[C@@H](NC(=O)N2C[C@H]3C[C@@H](C2)c2cccc(=O)n2C3)C(C)C)cc1 | -13% | 7 | -3% | -9% | 0% | -15%
SMILES | SW480 rerep | IL-1B inflam inh | TDP1 cell noCPT | Chronic BCR inh | TDP1 cell CPT | MCF10A rerep
CCCc1nc2ccc(Br)cn2c1Cc1ccccc1 | x | -7 | 2.9µM* | x | 4.6µM* | x
COc1cccc(OC)c1CN1CCCC(C(=O)c2ccccc2SC)C1 (configuration not stated) | -7% | u | 21µM* | u | 16µM* | 1%
CC1(C)CN(Cc2ccccc2)C(=O)[C@H]1CC(=O)Nc1ccccc1 | x | 0 | u | x | -3% | x
CCOC(=O)c1ccc(NC(=O)c2c(NCc3cccc(OC)c3OC)sc3c2CCC3)cc1 | x | x | 21µM* | 1% | 15µM* | x
CC(=O)Nc1ccc(OCC(O)CN2CCN(Cc3ccccc3)CC2)cc1 (configuration not stated) | -8% | 24 | -4% | -1% | -10% | -1%
CCOc1ccc(S(=O)(=O)N2CCC(C(=O)Nc3ccc(C)c(S(=O)(=O)N4CCOCC4)c3)CC2)cc1 | 16% | 3 | u | x | u | 0%
O=C(Nc1nnc(-c2ccncc2)o1)c1ccc2ccccc2c1 | u | 31 | 7.3µM* | 4% | 8.2µM* | 10%
Cc1cccc(C)c1OCc1nc2c3cnn(-c4ccccc4Br)c3ncn2n1 | x | x | u | x | 10µM* | x
Cc1cccc(OCCCn2ccnc2)c1 | 0% | -6 | u | 10% | 21µM* | 2%
COc1ccc(C(=O)C23CC4CC(C2)CC(C(=O)c2ccc(OC)cc2)(C4)C3)cc1 | 3% | 13 | 16µM* | 1% | u | -5%
COc1ccc(/C=N/NC(=O)c2ccc3ccccc3c2)cc1OS(=O)(=O)c1ccc(NC(C)=O)cc1 | -17% | -12 | 3.7µM* | u | 4.6µM* | -6%
O=C(COc1ccc(S(=O)(=O)N2CCOCC2)cc1Cl)NCc1ccc2c(c1)OCO2 | x | -14 | u | x | -21% | x
O=C([C@@H]1C[C@@H](Sc2nc3ccccc3[nH]2)CN1CC1CCCCC1)N1CCOCC1 | x | x | -16% | x | -4%[9.04 µM] | x
COc1ccc(CNC(=O)CSc2ccsc2[N+](=O)[O-])cc1 | 7% | -59* | -8% | 0% | u | 10%
